As a reminder, the inhibition is the drop in the measured response relative to a control, in per cent.

Hit rate of the full screen: of about 320,000 compounds, about 1,200 (0.38%) were called active. The sample as a whole holds a higher share of actives than the screen did. Unmarked numbers belong to inactive results.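 Rule for the calls: active = inhibition above the screen-wide mean plus 3 SD, limit set per campaign (cut at about 26% in these data); inactive = the rest.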

This is an account of results in PubChem BioAssay AID2177 (The Scripps Research Institute Molecular Screening Center, 2009).

The target in the test is Acyl-protein thioesterase 2 (Homo sapiens) (UniProt O95372). Briefly: LYPLA2 inhibitors, primary screen, counter-screen for PME1 inhibitor project, biochemical, fluorescence polarization, FP-Rh probe ABPP (AID 2177).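 Note: 0% = LYPLA2 with DMSO and 100% = wells lacking LYPLA2 enzyme.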 Conditions: recombinant LYPLA2, FP-Rh probe fluorescence polarization; at 5.9 µM; active compounds read high. Background: Counterscreens check selectivity or assay interference.
Sequence of Acyl-protein thioesterase 2 (Homo sapiens) (O95372 whole entry, looked up): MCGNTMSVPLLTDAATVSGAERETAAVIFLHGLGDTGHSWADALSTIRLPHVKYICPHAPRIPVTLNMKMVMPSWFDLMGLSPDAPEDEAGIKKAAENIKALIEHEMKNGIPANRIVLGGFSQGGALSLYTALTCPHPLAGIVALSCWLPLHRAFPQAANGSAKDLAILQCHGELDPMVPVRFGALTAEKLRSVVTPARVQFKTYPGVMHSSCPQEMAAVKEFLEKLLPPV
Turning to `O=C(Nc1ccc(N2CCN(C(=O)c3ccccc3)CC2)c(Cl)c1)c1ncn[nH]1`, the inhibition was 14.6%.

With `CCOC(=O)c1cc(NC(=O)SCC(=O)O)c(C)nc1C`, the inhibition is 4.19%.

For the molecule `CCOc1[nH]n(-c2ccc(Cl)cc2)c(=O)c1C=Nc1ccc(O)cc1`, the inhibition is 3.53%.

As to `O=C(N/N=C/c1cccc(OC(=O)c2ccc([N+](=O)[O-])cc2)c1)c1cccnc1`, the inhibition is -5.79%.

As for `O=C(Oc1ccc(Br)cc1)c1cccnc1`, the inhibition was 1.78%.

For `Cc1nc([N+](=O)[O-])cn1CC(=O)Nc1ccc(Cl)cc1`, the inhibition is 35.7% (active).

In the case of `CCC1CCCCN1C(=O)CSc1nc2c(c(=O)n(C)c(=O)n2C)n1C` (configuration not stated), the inhibition is 1.22%.

Turning to `Cc1cc(C)c(C#N)c(SCc2[nH]nc3c2C(c2ccccc2)C(C#N)=C(N)O3)n1` (configuration not stated), the inhibition is 55.3% (active).

In the case of `COc1ccc([N+](=O)[O-])cc1C1NN=C(c2cccc3ccccc23)S1` (configuration not stated), the inhibition is 7.57%.

For the molecule `CCC(=O)c1ccc(OCC(O)CN2CCN(c3cccc(C(F)(F)F)c3)CC2)cc1` (configuration not stated), the inhibition is 64.8% (active).

Turning to `O=C(Nc1ccccc1Cl)/C(Cl)=C(\Cl)S(=O)c1ccccc1` (configuration not stated), the inhibition is -37.3%.

Consider `CC(C)N(Cc1ccccc1)C(=O)COC(=O)c1ccccc1SCC(=O)N1CCCC1`, for which the inhibition is 1.65%.

Take `COC(=O)c1cccc(-n2[nH]nnc2=S)c1`: the inhibition is -1.32%.

Regarding `CCCC(=O)N(CCc1ccccc1)Cc1nc2ccccc2c(=O)[nH]1`, the inhibition was -5.43%.

For `COc1ccc(S(=O)(=O)N2CCOCC2)cc1NC(=O)Cc1c(F)cccc1Cl`, the inhibition was -4.41%.

With `COc1ccc(OC)c(NC(=O)c2cccc(S(=O)(=O)N3CCN(C(C)=O)CC3)c2)c1`, the inhibition was -0.81%.

Turning to `O=C(COc1ccc(NC(=O)c2ccccc2[N+](=O)[O-])cc1)c1ccc(F)cc1`, the inhibition is 43.8% (active).

For the molecule `CCOC(=O)N1CCN(C(=O)Cc2ccc(-n3c(=S)[nH]c4ccccc4c3=O)cc2)CC1`, the inhibition was 3.58%.

Take `CC(=O)C12CC(C)=C(C)CC1CC1C3CCC4=CC(=O)CCC4(C)C3CCC12C` (configuration not stated): the inhibition is -4.85%.

Consider `CCOC(=O)CSc1nc2ccc(C)cc2n2cnnc12`, for which the inhibition is -0.15%.

For `COc1cccc(NC(=O)c2ccc(Cn3cc([N+](=O)[O-])cn3)o2)c1`, the inhibition was 4.62%.

In the case of `Cc1sc2ncnc(N3CCC(C(=O)Nc4ccc(F)cc4Cl)CC3)c2c1C`, the inhibition was -1.19%.

As to `C[N+]1(CC(O)COc2ccccc2)CCN(C(=O)c2ccc([N+](=O)[O-])cc2)CC1` (configuration not stated), the inhibition is -1.46%.

On to `CCOC(=O)N1CCN(S(=O)(=O)c2ccc3c(c2)C(C)C(=O)N3)CC1` (configuration not stated), for which the inhibition is -2.51%.

`CC(NCc1cccs1)C(=O)Nc1cc(Cl)cc(Cl)c1` (configuration not stated): the inhibition was -2.93%.

With `O=C(Nc1ccc(N2CCN(C(=O)c3cccs3)CC2)cc1)c1cccnc1Cl`, the inhibition is 35.9% (active).

As for `O=C(COc1ccccc1)Nc1ccc(N2CCN(C(=O)c3cccs3)CC2)cc1`, the inhibition is 7.89%.

Take `Cc1cc(OCCCCOc2ccc(C#N)cc2)ccc1[N+](=O)[O-]`: the inhibition is 19.5%.

As for `CCN(CC)C(=O)CSc1nnc(C2CCCCC2)o1`, the inhibition is 6.58%.

As to `Cn1c(=O)cc(OCCCC(=O)N2CCN(Cc3ccc4c(c3)OCO4)CC2)c2ccccc21`, the inhibition is 9.58%.

With `CCOc1cc(S(=O)(=O)NCc2ccc3c(c2)OCO3)ccc1F`, the inhibition was 7.67%.

On to `O=C(CN1C(=O)CSc2ncccc21)N1CCOCC1`, for which the inhibition is -0.09%.

In the case of `CCC(C)NC(=O)c1ccc(NC(=O)CC2SC(N3CCCCC3)=NC2=O)cc1` (configuration not stated), the inhibition is -2.2%.

On to `CCC(=C/c1sc2ccc3ccccc3c2[n+]1C)/C=C1\Sc2ccc3ccccc3c2N1C`, for which the inhibition was 40.1% (active).

For the molecule `COCCOC(=O)C1=C(C)NC(=O)NC1c1ccc(Cl)cc1` (configuration not stated), the inhibition is 3.24%.

With `CC(=O)c1cc2c(cc1N)OCO2`, the inhibition was -2.04%.

On to `COc1cnn(-c2ccc([N+](=O)[O-])cc2)c(=O)c1Cl`, for which the inhibition was 6.75%.

As to `Cc1scc(C(=O)NNC(=S)NCC(C)C)c1C`, the inhibition was 8.57%.

In the case of `O=C(c1cc(-c2ccc(F)cc2)on1)N1CCN(c2ccc(F)cc2)CC1`, the inhibition was 8.86%.

With `C[C@@H](NC(=O)OC(C)(C)C)c1nnc(S(=O)(=O)Cc2ccccc2)o1`, the inhibition was -2.33%.

In the case of `Cc1ccc(N2CCN(C3=NC(=O)/C(=C\c4cccs4)S3)CC2)cc1`, the inhibition was 51.7% (active).

For `O=C(CCl)NNc1cccc(Cl)n1`, the inhibition is -5.01%.

Consider `CC(C)C1Nc2c(C(=O)O)cccc2C(Nc2ccccc2C(=O)O)C1(C)C` (configuration not stated), for which the inhibition is 1.52%.

Turning to `CCOc1ccccc1N1CCN(C(=O)c2ccc3[nH]c(C)c(C)c3c2)CC1`, the inhibition was -3.51%.

`COc1ccc(NC(=O)CN2C(=O)COc3ccc(S(=O)(=O)N4CCOCC4)cc32)cc1`: the inhibition is 7%.

As for `Cc1[nH]c2ccccc2c1C(=O)C(C)Sc1nnc(C2CC2)o1` (configuration not stated), the inhibition is 1.82%.

Turning to `Cc1ccc(/C=N/NC(=O)COc2ccccc2-c2ccccc2)cc1`, the inhibition is 2.18%.

Consider `CCOc1ccc(N2CC(C(=O)NCCN3C(=O)S/C(=C\c4cccnc4)C3=O)CC2=O)cc1` (configuration not stated), for which the inhibition was 6.19%.

On to `Cc1nn(-c2ccccc2)c2c1c(C)c(CCC(=O)NCC1CCCO1)c(=O)n2C` (configuration not stated), for which the inhibition is 0.8%.

Take `Oc1ccc(N=Cc2c(O)ccc3ccccc23)cc1`: the inhibition was 32.3% (active).

As to `CCNC(=S)N1CCN(C(=O)c2ccco2)CC1`, the inhibition is 2.65%.

For the molecule `CCN(CC)C(=O)CC1(c2ccccc2OC)CCOC(C(C)C)C1` (configuration not stated), the inhibition was 27.5% (active).

Consider `CC(=O)N1c2ccc(S(=O)(=O)N3CCC(C(=O)NC4CCCCC4C)CC3)cc2CC1C` (configuration not stated), for which the inhibition was -1.87%.

On to `O=C(c1ccc2c(c1)OCO2)N1CCOCC1`, for which the inhibition is 2.23%.

As for `O=C(c1ccco1)N1CCN(C(=S)Nc2cc(F)cc(F)c2)CC1`, the inhibition is 33.1% (active).

Regarding `O=C1C2CCCN2C(=O)N1CCCCN1CCN(c2cccc(C(F)(F)F)c2)CC1` (configuration not stated), the inhibition was 64.2% (active).

Turning to `O=C(CCCC(=O)N1CCN(c2cccc(Cl)c2)CC1)c1ccccc1`, the inhibition was 24.1%.

For the molecule `O=C(Nc1ccccc1F)c1ccc(Cn2cc(Br)cn2)cc1`, the inhibition is -5.94%.

As for `CCCCCCOc1ccc(OC(=O)c2cccnc2)cc1`, the inhibition was 49.8% (active).

As for `Oc1c(C(c2cccs2)N2CCN(c3ccc(F)cc3)CC2)sc2ncnn12` (configuration not stated), the inhibition was -5.69%.

On to `COc1ccccc1C(=O)NC(CCSC)C(=O)N1CCN(C/C=C/c2ccccc2)CC1` (configuration not stated), for which the inhibition was 37.6% (active).

Turning to `COc1cc(NS(=O)(=O)c2ccc3ccccc3c2)c2ncccc2c1`, the inhibition was -11.9%.
